Drawing on PubChem BioAssay (NCI), this text covers growth for 39 compounds.

SMILES strings stand for the structures. Values joined by “and” are separate entries in the source; they are usually repeats but may differ in a detail not shown here. Identical values can stand only once. This is part of a sample that, as a whole, favours compounds with a hit. Of some 83,000 tested, about 20% had one in any assay.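 Interpretation: 100, growth as untreated; towards 0, rising growth inhibition; 0, no net growth; 0 to -100, cell death. Compounds scoring below 10 were considered active.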 Unmarked numbers belong to inactive results. Active and inactive are the calls of the source.

This experiment relates to MDA-MB-468 breast. Kind of experiment: NCI-60 one-dose screen, 48 h (100 = growth as untreated, 0 = no growth, -100 = all killed). The following applies: 10 µM unless noted.
Regarding `c1ccc(-c2nc3nonc3nc2-c2ccccc2)cc1`, the growth was 38.9%.

With `CCCOc1ccc(/C=N/Nc2cc(C)nc3ccc(Br)cc23)cc1`, the growth was 96.1%.

As for `Cc1ccc2sc3c(NCCN)nc4ccccc4c3c(=O)c2c1`, the growth was 56.8%.

For `O=C(O)C(=Cc1c2ccccc2cc2ccccc12)C(=O)O`, the growth is 116%.

For the compound `Cn1cc(-c2nonc2-c2cn(C)c3ccc(F)cc23)c2ccccc21`, the growth is 0.775% (active).

Turning to `c1cc[c]([Bi]([c]2ccccc2)[c]2ccccc2)cc1`, the growth was 84.7%.

`O=C1/C=C/[C@@H](O)[C@@H]2C[C@@H](O)C[C@H]2/C=C/CCC[C@H](CCc2ccc(NC(=S)Nc3ccc4c(c3)C(=O)OC43c4ccc(O)cc4Oc4cc(O)ccc43)cc2)O1`: the growth was -17.5% (active).

Regarding `COc1cc(OC)c(C(=O)/C=C/c2ccc(C(F)(F)F)cc2)c(OC)c1`, the growth was 46.3%.

As to `NC(N)=Nc1ccc(Oc2cccc(NC(N)=Nc3ccc(I)cc3F)c2)cn1`, the growth was -8.03% (active).

Turning to `CNc1ccc2nc3ccc(=[N+](C)C)cc-3sc2c1`, the growth is -48.1% (active) and -39.5% (active).

Take `Cc1ccc(C(F)(F)F)cc1N1CCN(C(=O)[C@H]2C[C@H]2c2ccc(C(F)(F)F)nc2)CC1`: the growth was 65.6%.

With `COc1ccc(/C=C(\C#N)n2nnc3cc(F)c(F)cc32)cc1`, the growth is 8.69% (active).

In the case of `COc1ccc(CCN2C(=O)CCSC2=S)cc1`, the growth was 10.7%.

Take `COc1cccc2c1C(=O)c1c(O)c3c(c(O)c1C2=O)C[C@@](O)(/C(C)=N/NC(=O)c1ccc(Cl)cc1)C[C@@H]3OC1CC(N)C(O)C(C)O1` (some centres undefined): the growth is -65.1% (active).

Regarding `O=C1/C(=C/c2ccc([N+](=O)[O-])cc2)Oc2ccc(O)cc21`, the growth was -63.3% (active).

Regarding `O=C(Nc1ccc(Cl)cc1)c1cc2cc(F)ccc2cc1O`, the growth was -1.3% (active).

For `COC(=O)/C(CCC=C(C)C)=C1\[C@@H](OC(C)=O)C[C@@]2(C)[C@H]1C[C@@H](O)[C@H]1[C@@]3(C)CC[C@H](NC(=O)c4cnccn4)[C@@H](C)[C@@H]3CC[C@@]12C`, the growth is 106%.

`COc1cc(NC(=O)Nc2cnc(Nc3ccc(N4CCOCC4)cc3)nc2Oc2ccc(C(F)(F)F)cc2)cc(OC)c1`: the growth is 110%.

`CCC(C)CC(C)C(=O)c1c(O)ccn(O)c1=O` (centres undefined): the growth was 13.8%.

Consider `Cc1cccc([N+](=O)[O-])c1I`, for which the growth was 104%.

Turning to `O=C1/C(=C\c2cccn2C(=O)c2ccccc2)c2ccccc2N1c1c(Cl)cccc1Cl`, the growth was 46.8%.

Regarding `COc1cc(-c2nn(-c3cccc(NC(=O)Nc4ccc(Cl)c(C(F)(F)F)c4)c3)cc2-c2ccncc2)ccc1Cl`, the growth is -7.22% (active).

`COC1/C=C/OC2(C)Oc3c(C)c(O)c4c(O)c(c(/C=N/N(c5ccccc5)c5ccccc5)c(O)c4c3C2=O)NC(=O)C(C)=C/C=C/C(C)C(O)C(C)C(O)C(C)C(OC(C)=O)C1C` (centres undefined): the growth is -44.7% (active).

Regarding `COc1ccc(OC)c(/C=C2\CCc3ccccc3C2=O)c1`, the growth is -5.15% (active).

On to `Cc1ccc(Nc2nc(-c3ccc(F)cc3)c(C#N)c(=O)n2C)cc1`, for which the growth was 62.1%.

`CN1CCC(OC2c3ccccc3CCc3ccccc32)CC1`: the growth is 89.6%.

Consider `COC(=O)[C@@H]1[C@H](O)[C@H](C)[C@H](O)[C@H](C)/C=C\C=C(C)C(=O)Nc2c(C)c(OC(C)=O)c3c(c2O)C(=O)C(C)=C2OCOC(=C23)C(C)=C[C@@](C)(O)[C@H](O)[C@@H](C)[C@H]1OC(C)=O`, for which the growth is 110%.

As for `Nc1cc(Br)c(-c2nnc(CCC(=O)c3nc4ccccc4[nH]3)o2)c(Br)c1`, the growth is 16.9%.

As to `CN(C)CCCNC(=O)c1cncnc1Nc1ccc2c(ccn2Cc2cccc(F)c2)c1`, the growth was 52.6%.

As to `CC(C)(C)OC(=O)N1CCCN(CCNc2nccc(-c3c(-c4cccc(O)c4)nc4sccn34)n2)S1(=O)=O`, the growth is 97.3%.

As to `Cc1ccc(C2C3CC4CCCCC4N3[C@@]3(C(=O)Nc4cc(Cl)ccc43)C2C(=O)c2nc3ccccc3[nH]2)cc1` (some centres undefined), the growth was -10.9% (active).

Regarding `Cc1ccc(S(=O)(=O)Nc2ccc(Cl)cc2)cc1`, the growth was 107%.

In the case of `CN(C)c1ccc(/C=c2\sc3nc4ccccc4n3c2=O)cc1`, the growth was 78.4%.

`Cc1ccc2c(n1)C(=O)C(Cl)=C(Nc1ccccc1C(C)C)C2=O`: the growth was 34.9%.

Consider `O=C(c1ccccc1)c1ccc(N2C(=O)C3C4c5ccccc5C(/C=C/C(=O)c5ccccn5)(c5ccccc54)C3C2=O)cc1` (centres undefined), for which the growth was 21.9%.

Consider `CC(C)Sc1ncnc2nc[nH]c12`, for which the growth was 109%.

For the compound `Fc1ccc(-c2nnc(-c3c(-c4ccc(F)cc4)nc4ncccn34)o2)cc1`, the growth is 88.7%.

`COC(=O)[C@]12CCC(C)(C)C[C@H]1[C@H]1C(=O)C[C@@H]3[C@@]4(C)c5c([nH]c6ccccc6c5=O)C(C)(C)[C@@H]4CC[C@@]3(C)[C@]1(C)CC2`: the growth was 34.5%.

Regarding `CCc1ccccc1-n1c(-c2ccc(Cl)cc2)cc(-c2ccc(OC)cc2)c(C#N)c1=O`, the growth is 104%.
